Key:
Details in all cases: concentration: 1 μM, replicates: in singlicate; n = 1
DYRK1B = test system: DYRK1B
DYRK2 = test system: DYRK2
EGFR = test system: EGFR
EIF2AK1 = test system: EIF2AK1
EPHA1 = test system: EPHA1
EPHA2 = test system: EPHA2
EPHA3 = test system: EPHA3
EPHA4 = test system: EPHA4
EPHA5 = test system: EPHA5
EPHA6 = test system: EPHA6
EPHA7 = test system: EPHA7
EPHA8 = test system: EPHA8
EPHB1 = test system: EPHB1
EPHB2 = test system: EPHB2
EPHB3 = test system: EPHB3
EPHB4 = test system: EPHB4
EPHB6 = test system: EPHB6
ERBB2 = test system: ERBB2
ERBB3 = test system: ERBB3
ERBB4 = test system: ERBB4
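Further: KINOMEscan kinase panel screen.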

| Structure (SMILES) | %Inh (DYRK1B) | %Inh (DYRK2) | %Inh (EGFR) | %Inh (EIF2AK1) | %Inh (EPHA1) | %Inh (EPHA2) | %Inh (EPHA3) | %Inh (EPHA4) | %Inh (EPHA5) | %Inh (EPHA6) | %Inh (EPHA7) | %Inh (EPHA8) | %Inh (EPHB1) | %Inh (EPHB2) | %Inh (EPHB3) | %Inh (EPHB4) | %Inh (EPHB6) | %Inh (ERBB2) | %Inh (ERBB3) | %Inh (ERBB4) |
| --- | --- | --- | --- | --- | --- | --- | --- | --- | --- | --- | --- | --- | --- | --- | --- | --- | --- | --- | --- | --- |
| c1ccc(-c2cnc3nccnn23)cc1 [AH20685] | 5% | 3% | 14% | 0% | 0% | 11% | 0% | 0% | 0% | 0% | 0% | 5% | 0% | 0% | 1% | 0% | 1% | 0% | 0% | 0% |
| CN1CCN(CCCNc2nccc(-c3c(-c4ccc(F)cc4)nn4cc(C(F)(F)F)ccc34)n2)CC1 [GW621581] | 0% | 4% | 23% | 0% | 42% | 0% | 0% | 1% | 0% | 8% | 0% | 15% | 13% | 0% | 0% | 9% | 26% | 0% | 0% | 0% |
| NCCCC(NC(=O)c1cc(Br)c(-c2ccnc3[nH]ccc23)s1)c1ccccc1.O=C(O)C(F)(F)F.O=C(O)C(F)(F)F (centres unmarked) [GSK1287544] | 22% | 37% | 4% | 0% | 6% | 0% | 0% | 11% | 5% | 18% | 8% | 7% | 30% | 0% | 0% | 15% | 0% | 0% | 0% | 15% |
| O=C(NC1CCN(c2ccnc(Nc3ccc(F)cc3)n2)C1)c1cc2ccccc2s1 (centres unmarked) [GSK1379716] | 14% | 0% | 22% | 0% | 9% | 17% | 0% | 16% | 2% | 10% | 7% | 14% | 9% | 18% | 17% | 15% | 0% | 42% | 22% | 28% |
| COc1cc(Nc2ncc3c(C)nc(-c4cc5ccccc5[nH]4)n3n2)cc(OC)c1OC [GW869516] | 81% | 0% | 0% | 0% | 41% | 49% | 7% | 46% | 16% | 0% | 0% | 4% | 58% | 36% | 0% | 47% | 0% | 14% | 26% | 34% |
| Cc1ccc(C(=O)N2CC[C@@H](O)C2)cc1-n1c(C)cc(OCc2ccc(F)cc2F)c(Br)c1=O | 0% | 0% | 0% | 0% | 78% | 76% | 42% | 0% | 0% | 0% | 0% | 85% | 84% | 8% | 0% | 0% | 92% | 36% | 0% | 35% |
| CCc1ccc(-c2ccc3c(c2)-c2c(cnn2C)S(=O)(=O)N3C)cc1 | 3% | 0% | 15% | 0% | 0% | 0% | 0% | 1% | 8% | 0% | 0% | 0% | 0% | 0% | 0% | 1% | 25% | 0% | 0% | 4% |
| COc1ccc(Nc2nccc(N3CCC(NC(=O)Nc4cccc(OC)c4)C3)n2)cc1 (centres unmarked) [GSK1379742] | 0% | 0% | 20% | 0% | 10% | 0% | 0% | 1% | 0% | 8% | 6% | 11% | 9% | 0% | 12% | 0% | 9% | 34% | 4% | 0% |
| FC(F)(F)c1ccc(/C=C/c2cncnc2Nc2ccc3[nH]c(Cc4ccccc4)nc3c2)cc1 [GW709199] | 31% | 0% | 46% | 0% | 10% | 12% | 0% | 0% | 0% | 0% | 0% | 1% | 9% | 7% | 5% | 37% | 0% | 69% | 69% | 72% |
| Cc1ccc(F)c(C(=O)Nc2cccc(-c3nn4ccccc4c3-c3ccnc(Nc4cccc(F)c4)n3)c2)c1F [GSK361061] | 0% | 5% | 99.1% | 9% | 32% | 26% | 25% | 20% | 1% | 32% | 41% | 53% | 40% | 0% | 9% | 10% | 94.3% | 88% | 25% | 96.4% |

From PMC5540273 (PLoS ONE, 2017)
